Experimental findings from PMC7862700, “An all-to-all approach to the identification of sequence-specific readers for epigenetic DNA modifications on cytosine” are described below.

What all share (assay): DAPPL (digital affinity profiling via proximity ligation, sequencing); 10 mM Tris-HCl pH 7.5, 50 mM NaCl, 1 mM DTT, 4% glycerol, room temperature, 30 min; GST-TFs on glutathione beads, 16-mer random dsDNA library, 0.1% formaldehyde crosslink after washing; high values mean tight binding
Common to all, as to conditions: protein: recombinant; tags: N-terminal GST; dsDNA, one strand shown

One experiment addresses T1, FLI1 (Homo sapiens, UniProt Q01543 1-452).
T1 sequence: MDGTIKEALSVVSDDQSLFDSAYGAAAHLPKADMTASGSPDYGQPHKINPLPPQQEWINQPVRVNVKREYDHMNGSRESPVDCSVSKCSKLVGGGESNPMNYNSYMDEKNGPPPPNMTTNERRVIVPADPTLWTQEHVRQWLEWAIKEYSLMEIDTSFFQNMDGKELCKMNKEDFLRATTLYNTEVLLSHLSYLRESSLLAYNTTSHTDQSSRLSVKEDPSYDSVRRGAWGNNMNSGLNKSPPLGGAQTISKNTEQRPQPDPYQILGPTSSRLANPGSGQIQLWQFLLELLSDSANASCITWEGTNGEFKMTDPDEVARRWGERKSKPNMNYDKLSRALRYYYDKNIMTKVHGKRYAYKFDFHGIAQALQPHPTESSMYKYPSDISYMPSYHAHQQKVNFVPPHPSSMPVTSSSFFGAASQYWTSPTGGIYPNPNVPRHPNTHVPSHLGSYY
The gist of the method: (§1)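 Binding signal is defined as a hexamer's read frequency for one factor over its frequency for the tag-only sample. To obtain reads, GST-fused human transcription factors were expressed in yeast, captured on glutathione beads, barcoded with DNA and pooled with that sample. Pools met 200 nmole of a 16-mer random double-stranded DNA library in Tris/NaCl/DTT/glycerol buffer for 30 min at room temperature before washing, 0.1% formaldehyde crosslinking, proximity ligation (BsaI/T4 ligase, 1 h, 37 °C), PCR and Illumina NextSeq500 sequencing.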

The next experiment addresses T2, ELK1 (Homo sapiens, UniProt P19419 1-428).
T2 sequence: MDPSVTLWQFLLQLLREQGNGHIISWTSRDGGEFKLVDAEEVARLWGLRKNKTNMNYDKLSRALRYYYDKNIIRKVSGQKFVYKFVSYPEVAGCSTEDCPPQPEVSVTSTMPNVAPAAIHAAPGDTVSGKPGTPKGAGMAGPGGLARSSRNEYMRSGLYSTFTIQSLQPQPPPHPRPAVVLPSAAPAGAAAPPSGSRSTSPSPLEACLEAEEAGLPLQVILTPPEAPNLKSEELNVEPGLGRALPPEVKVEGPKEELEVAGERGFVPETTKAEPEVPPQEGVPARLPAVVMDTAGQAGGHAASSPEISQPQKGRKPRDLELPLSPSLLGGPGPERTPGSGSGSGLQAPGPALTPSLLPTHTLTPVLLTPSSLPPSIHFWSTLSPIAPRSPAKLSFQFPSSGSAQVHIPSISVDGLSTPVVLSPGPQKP
The gist of the method:
as §1

The next experiment addresses T3, GABPA (Homo sapiens, UniProt Q06546 1-454).
T3 sequence: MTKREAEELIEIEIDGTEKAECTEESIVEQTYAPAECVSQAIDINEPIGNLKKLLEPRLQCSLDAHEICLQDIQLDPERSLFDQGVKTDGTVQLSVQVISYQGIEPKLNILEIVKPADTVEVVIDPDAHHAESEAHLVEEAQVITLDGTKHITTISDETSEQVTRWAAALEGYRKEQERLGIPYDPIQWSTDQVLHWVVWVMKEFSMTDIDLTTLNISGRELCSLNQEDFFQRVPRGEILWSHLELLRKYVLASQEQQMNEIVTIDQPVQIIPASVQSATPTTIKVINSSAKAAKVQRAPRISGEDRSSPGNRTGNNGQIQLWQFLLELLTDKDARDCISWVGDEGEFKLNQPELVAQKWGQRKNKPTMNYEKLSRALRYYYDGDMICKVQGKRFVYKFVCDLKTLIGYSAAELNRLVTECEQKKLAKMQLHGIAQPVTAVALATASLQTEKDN
In a few lines: as §1

In another experiment the target is T4, ERG (Homo sapiens, UniProt P11308 1-479).
T4 sequence: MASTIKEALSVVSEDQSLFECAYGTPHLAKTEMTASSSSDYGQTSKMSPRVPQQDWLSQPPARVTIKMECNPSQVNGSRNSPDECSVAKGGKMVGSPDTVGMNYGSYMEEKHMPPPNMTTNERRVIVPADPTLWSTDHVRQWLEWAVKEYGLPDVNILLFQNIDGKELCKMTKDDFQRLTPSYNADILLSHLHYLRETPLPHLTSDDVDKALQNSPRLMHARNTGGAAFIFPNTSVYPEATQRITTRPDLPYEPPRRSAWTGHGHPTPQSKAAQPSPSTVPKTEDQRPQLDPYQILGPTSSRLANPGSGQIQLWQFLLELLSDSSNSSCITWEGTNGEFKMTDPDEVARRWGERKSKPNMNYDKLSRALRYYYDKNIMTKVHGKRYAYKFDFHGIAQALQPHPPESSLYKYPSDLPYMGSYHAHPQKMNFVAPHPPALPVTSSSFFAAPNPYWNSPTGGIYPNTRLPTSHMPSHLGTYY
In a few lines: as §1

A further experiment deals with ELF1 (Homo sapiens, UniProt P32519 1-619). In a few lines: as §1
Chain of ELF1 (P32519 whole entry): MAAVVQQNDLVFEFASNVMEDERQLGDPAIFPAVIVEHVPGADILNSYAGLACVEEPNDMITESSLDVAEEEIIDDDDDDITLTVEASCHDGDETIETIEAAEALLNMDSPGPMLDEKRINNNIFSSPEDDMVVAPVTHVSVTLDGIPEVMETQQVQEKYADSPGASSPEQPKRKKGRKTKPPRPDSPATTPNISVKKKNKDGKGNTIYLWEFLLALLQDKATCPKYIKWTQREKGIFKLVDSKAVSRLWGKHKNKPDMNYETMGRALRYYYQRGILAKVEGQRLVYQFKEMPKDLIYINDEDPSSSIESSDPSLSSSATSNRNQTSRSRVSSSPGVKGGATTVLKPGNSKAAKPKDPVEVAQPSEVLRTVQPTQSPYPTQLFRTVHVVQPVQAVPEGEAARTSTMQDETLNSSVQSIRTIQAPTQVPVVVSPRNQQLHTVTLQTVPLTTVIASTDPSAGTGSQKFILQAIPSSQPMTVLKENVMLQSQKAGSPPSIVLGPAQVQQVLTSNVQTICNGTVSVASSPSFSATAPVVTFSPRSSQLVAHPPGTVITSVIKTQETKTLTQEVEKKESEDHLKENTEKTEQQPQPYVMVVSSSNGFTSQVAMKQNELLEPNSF
The target in a further experiment is T5, EHF (Homo sapiens, UniProt Q9NZC4 1-300).
T5 sequence: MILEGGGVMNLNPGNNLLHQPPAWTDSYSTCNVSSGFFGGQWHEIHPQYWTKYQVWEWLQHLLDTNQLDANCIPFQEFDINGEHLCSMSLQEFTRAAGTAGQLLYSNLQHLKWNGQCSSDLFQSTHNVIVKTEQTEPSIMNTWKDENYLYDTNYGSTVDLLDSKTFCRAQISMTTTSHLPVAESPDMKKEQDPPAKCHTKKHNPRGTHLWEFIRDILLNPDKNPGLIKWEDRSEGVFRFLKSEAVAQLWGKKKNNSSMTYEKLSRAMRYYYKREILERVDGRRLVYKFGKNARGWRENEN
The gist of the method:
as §1

The next experiment addresses SPI1 (Homo sapiens, UniProt P17947 1-270). The gist of the method: as §1
Another experiment concerns the target SPIB (Homo sapiens, UniProt Q01892 1-262). In a few lines: as §1
For a further experiment, the target named is T6, ELK3 (Homo sapiens, UniProt P41970 1-407).
T6 sequence: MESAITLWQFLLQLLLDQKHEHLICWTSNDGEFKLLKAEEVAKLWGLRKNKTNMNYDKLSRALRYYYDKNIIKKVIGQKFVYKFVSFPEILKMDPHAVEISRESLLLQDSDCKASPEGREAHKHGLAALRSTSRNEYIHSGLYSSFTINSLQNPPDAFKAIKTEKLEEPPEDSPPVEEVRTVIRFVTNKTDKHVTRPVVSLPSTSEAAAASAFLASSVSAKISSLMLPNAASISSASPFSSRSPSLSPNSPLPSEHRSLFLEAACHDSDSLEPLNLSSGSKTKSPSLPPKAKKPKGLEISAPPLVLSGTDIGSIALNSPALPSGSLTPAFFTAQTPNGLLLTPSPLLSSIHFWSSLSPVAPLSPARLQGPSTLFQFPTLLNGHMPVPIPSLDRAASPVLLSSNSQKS
In a few lines:
as §1

Chain of SPIB (Q01892 whole entry): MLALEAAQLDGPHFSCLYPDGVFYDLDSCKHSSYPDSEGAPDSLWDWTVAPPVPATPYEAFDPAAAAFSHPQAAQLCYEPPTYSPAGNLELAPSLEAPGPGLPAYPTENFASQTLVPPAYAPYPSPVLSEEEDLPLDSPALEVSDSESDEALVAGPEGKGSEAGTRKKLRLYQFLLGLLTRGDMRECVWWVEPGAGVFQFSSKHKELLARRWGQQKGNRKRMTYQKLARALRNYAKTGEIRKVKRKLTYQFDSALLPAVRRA

TTTCTA: the binding signal was 1.3 fold enrichment (6-mer frequency, TF over GST control) in the experiment with FLI1; 1.39 fold enrichment (6-mer frequency, TF over GST control) with ELK1; 1.29 fold enrichment (6-mer frequency, TF over GST control) in the experiment with GABPA; 1.34 fold enrichment (6-mer frequency, TF over GST control) with ERG; 1.28 fold enrichment (6-mer frequency, TF over GST control) with ELF1; 1.36 fold enrichment (6-mer frequency, TF over GST control) with EHF. Also, the binding signal with SPI1 was 1.36 fold enrichment (6-mer frequency, TF over GST control); in the experiment with SPIB, 1.19 fold enrichment (6-mer frequency, TF over GST control); with ELK3, 1.26 fold enrichment (6-mer frequency, TF over GST control).
As for AACTGG, the binding signal in the experiment with FLI1 was 1.22 fold enrichment (6-mer frequency, TF over GST control); with ELK1, 1.22 fold enrichment (6-mer frequency, TF over GST control); with GABPA it was 1.29 fold enrichment (6-mer frequency, TF over GST control); with ERG it was 1.31 fold enrichment (6-mer frequency, TF over GST control); in the experiment with ELF1 it was 1.27 fold enrichment (6-mer frequency, TF over GST control); in the experiment with EHF, 1.17 fold enrichment (6-mer frequency, TF over GST control). Also, the binding signal in the experiment with SPI1 was 1.31 fold enrichment (6-mer frequency, TF over GST control); with SPIB, 1.25 fold enrichment (6-mer frequency, TF over GST control); with ELK3 it was 1.28 fold enrichment (6-mer frequency, TF over GST control).
Take TAACAA: the binding signal was 1.22 fold enrichment (6-mer frequency, TF over GST control) with FLI1; 1.22 fold enrichment (6-mer frequency, TF over GST control) with ELK1; 1.14 fold enrichment (6-mer frequency, TF over GST control) in the experiment with GABPA; 1.18 fold enrichment (6-mer frequency, TF over GST control) with ERG; 1.2 fold enrichment (6-mer frequency, TF over GST control) with ELF1; 1.19 fold enrichment (6-mer frequency, TF over GST control) in the experiment with EHF. The binding signal in the experiment with SPI1 is 1.14 fold enrichment (6-mer frequency, TF over GST control); with SPIB it was 1.13 fold enrichment (6-mer frequency, TF over GST control); with ELK3, 1.34 fold enrichment (6-mer frequency, TF over GST control).
Regarding TTCCTA, the binding signal with FLI1 was 1.82 fold enrichment (6-mer frequency, TF over GST control); with ELK1, 1.72 fold enrichment (6-mer frequency, TF over GST control); in the experiment with GABPA, 1.55 fold enrichment (6-mer frequency, TF over GST control); in the experiment with ERG, 1.78 fold enrichment (6-mer frequency, TF over GST control); in the experiment with ELF1, 1.63 fold enrichment (6-mer frequency, TF over GST control); with EHF it was 1.59 fold enrichment (6-mer frequency, TF over GST control). Also, the binding signal with SPI1 is 1.7 fold enrichment (6-mer frequency, TF over GST control); with SPIB, 1.93 fold enrichment (6-mer frequency, TF over GST control); with ELK3, 1.74 fold enrichment (6-mer frequency, TF over GST control).
As for AATTCC, the binding signal with FLI1 is 1.95 fold enrichment (6-mer frequency, TF over GST control); with ELK1, 1.93 fold enrichment (6-mer frequency, TF over GST control); with GABPA it was 1.81 fold enrichment (6-mer frequency, TF over GST control); with ERG, 1.96 fold enrichment (6-mer frequency, TF over GST control); in the experiment with ELF1 it was 1.86 fold enrichment (6-mer frequency, TF over GST control); with EHF, 2.05 fold enrichment (6-mer frequency, TF over GST control). For the same sequence, the binding signal in the experiment with SPI1 was 1.89 fold enrichment (6-mer frequency, TF over GST control); with SPIB, 2.02 fold enrichment (6-mer frequency, TF over GST control); in the experiment with ELK3 it was 1.94 fold enrichment (6-mer frequency, TF over GST control).
Regarding CACGCT, the binding signal is 1.42 fold enrichment (6-mer frequency, TF over GST control) in the experiment with FLI1; 1.36 fold enrichment (6-mer frequency, TF over GST control) with ELK1; 1.36 fold enrichment (6-mer frequency, TF over GST control) with GABPA; 1.4 fold enrichment (6-mer frequency, TF over GST control) with ERG; 1.34 fold enrichment (6-mer frequency, TF over GST control) in the experiment with ELF1; 1.44 fold enrichment (6-mer frequency, TF over GST control) in the experiment with EHF. Besides, the binding signal was 1.33 fold enrichment (6-mer frequency, TF over GST control) with SPI1; 1.37 fold enrichment (6-mer frequency, TF over GST control) in the experiment with SPIB; 1.35 fold enrichment (6-mer frequency, TF over GST control) with ELK3.
For AAGTCT, the binding signal with FLI1 was 1.28 fold enrichment (6-mer frequency, TF over GST control); with ELK1, 1.18 fold enrichment (6-mer frequency, TF over GST control); with GABPA it was 1.07 fold enrichment (6-mer frequency, TF over GST control); in the experiment with ERG, 1.12 fold enrichment (6-mer frequency, TF over GST control); with ELF1 it was 1.14 fold enrichment (6-mer frequency, TF over GST control); with EHF it was 1.13 fold enrichment (6-mer frequency, TF over GST control). The binding signal with SPI1 was 1.27 fold enrichment (6-mer frequency, TF over GST control); with SPIB, 1.29 fold enrichment (6-mer frequency, TF over GST control); with ELK3, 1.18 fold enrichment (6-mer frequency, TF over GST control).
